# Measured values taken from PubChem BioAssay AID1645838 (ICCB-Longwood Screening Facility, Harvard Medical School, 2021).
# Where “and” joins values, the source holds several entries; their conditions need not be identical. Identical values can stand only once. Out of some 2,000 compounds screened, about 100 (5%) were called active. No stated cut-off is given here; in the data, active means z-score above about 2; inactive means the rest. Shown is part of a subset that was picked to be rich in actives.
# Assay: supercomplex reporter luminescence per Hoechst cell count – Hoechst nuclei count (AID 1645838);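 further: control cybrid cells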;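 on z-score: higher means more mitochondrial supercomplex formation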
# Settings: Cells, luminescence/Hoechst cell count ratio; for z-score: stronger effect = higher value; for cell count: measured here: cell number, Hoechst nuclei count
# [1] = library stock concentration (final well concentration not given) 46 uM
# [2] = library stock concentration (final well concentration not given) 278 uM
# [3] = library stock concentration (final well concentration not given) 1.67 mM
# [4] = library stock concentration (final well concentration not given) 10 mM
# [5] = library stock concentration (final well concentration not given) 80 uM
# [6] = library stock concentration (final well concentration not given) 400 uM
# [7] = library stock concentration (final well concentration not given) 2 mM
structure (smiles),measurement,setting,value
CCCCC[C@H](O)/C=C/[C@H]1[C@H](O)CC(=O)[C@@H]1CC(=O)CCCCC(=O)O,z-score,,0.036 (inactive)
same,cell count,,5230
CN(C)C1CCc2[nH]c3ccc(NC(=O)c4ccc(F)cc4)cc3c2C1 (stereo not given),z-score,[1],-0.478 (inactive)
same,z-score,[2],-0.381 (inactive)
same,z-score,[3],-0.318 (inactive)
same,z-score,[4],-0.368 (inactive)
same,cell count,[1],6480
same,cell count,[2],6070
same,cell count,[3],6670
same,cell count,[4],6110
CCCCC[C@H](O)/C=C/[C@H]1C2COC(C2)[C@@H]1C/C=C/CCCC(=O)O (stereo not given in full),z-score,,-0.6 (inactive)
same,cell count,,5320
Cc1cc(Nc2cc(N3CCN(C)CC3)nc(Sc3ccc(NC(=O)C4CC4)cc3)n2)n[nH]1,outcome,library stock 80 µM,inactive; censored for cell count
same,outcome,library stock 400 µM,inactive; censored for cell count
same,outcome,library stock 2 mM,inactive; censored for cell count
same,outcome,library stock 10 mM,inactive; censored for cell count
same,z-score,[5],5.13 (active)
same,cell count,[5],1630
CCCCC(C)(C)[C@H](O)/C=C/[C@H]1C=CC(=O)[C@@H]1CCCCCCC(=O)O,z-score,,0.218 (inactive)
same,cell count,,4930
CCCCC[C@@H](O)/C=C/[C@H]1[C@H](O)CC(=O)[C@@H]1C/C=C\CCCC(=O)O,z-score,,-0.0831 (inactive)
same,cell count,,5100
CCCCCCCCCCCCCCCCCCCCCCCCCCCCCCO,z-score,,-1.19 (inactive)
same,cell count,,5750
CCCCCCCCCCCC(=O)O,z-score,,0.0111 (inactive)
same,cell count,,5210
CCCCCCCCCCCCCCP(=O)(O)O,z-score,,1.99 (active)
same,cell count,,4360
O=C(O)CCn1nnc2ccccc21,z-score,[1],-0.598 (inactive)
same,z-score,[2],-0.676 (inactive)
same,z-score,[3],-0.406 (inactive)
same,z-score,[4],-0.311 (inactive)
same,cell count,[1],7120
same,cell count,[2],7440
same,cell count,[3],7310
same,cell count,[4],7490
Cn1cncc1[C@@](N)(c1ccc(Cl)cc1)c1ccc2c(c1)c(-c1cccc(Cl)c1)cc(=O)n2C,z-score,[5],0.384 (inactive)
same,z-score,[6],1.69 (inactive)
same,z-score,[7],2.04 (active)
same,z-score,[4],1.89 (inactive)
same,cell count,[5],5540
same,cell count,[6],3990
same,cell count,[7],3590
same,cell count,[4],3700
CCCCCCCC/C=C\CCCCCCCCCCCCCC(=O)N[C@@H](CO)[C@H](O)/C=C/CCCCCCCCCCCCC,z-score,,0.191 (inactive)
same,cell count,,5540
CCCCC[C@H]1/C=C/[C@@H]2[C@@H](C/C=C\CCCC(=O)O1)[C@@H](O)C[C@H]2O,z-score,,-1.49 (inactive)
same,cell count,,5780
Cn1c2cc(S(C)=O)sc2c2cnn(Cc3cccc(N)c3)c(=O)c21 (stereo not given),z-score,[1],0.266 (inactive)
same,z-score,[2],0.15 (inactive)
same,z-score,[3],-0.3 (inactive)
same,z-score,[4],-0.338 (inactive)
same,cell count,[1],6150
same,cell count,[2],6110
same,cell count,[3],6540
same,cell count,[4],6600
O=P(O)(O)O[C@H]1[C@@H](O)[C@H](O)[C@@H](OP(=O)(O)O)[C@H](OP(=O)(O)O)[C@H]1O,z-score,,-0.14 (inactive)
same,cell count,,4340
COC(=O)NC(C)CNc1nccc(-c2cn(C(C)C)nc2-c2cc(Cl)cc(NS(C)(=O)=O)c2F)n1 (stereo not given),z-score,[1],-0.459 (inactive)
same,z-score,[2],-0.411 (inactive)
same,z-score,[3],0.775 (inactive)
same,z-score,[4],4.21 (active)
same,cell count,[1],6450
same,cell count,[2],6190
same,cell count,[3],4330
same,cell count,[4],1620
CCN(C)C(=O)Oc1cccc(C(C)N(C)C)c1 (stereo not given),z-score,[5],-0.403 (inactive)
same,z-score,[6],-0.339 (inactive)
same,z-score,[7],-0.314 (inactive)
same,z-score,[4],-0.639 (inactive)
same,cell count,[5],6790
same,cell count,[6],6310
same,cell count,[7],6660
same,cell count,[4],6230
CC(C)(C)n1nc(-c2ccc(Cl)cc2)c2c(N)ncnc21,z-score,[5],-0.14 (inactive)
same,z-score,[6],0.32 (inactive)
same,z-score,[7],0.695 (inactive)
same,z-score,[4],1.68 (inactive)
same,cell count,[5],5420
same,cell count,[6],5110
same,cell count,[7],5300
same,cell count,[4],4150
CC(C)(C)n1nc(Cc2cccc3ccccc23)c2c(N)ncnc21,z-score,,-0.348 (inactive)
same,cell count,,5760
Cc1ccc(-c2nn(C(C)(C)C)c3ncnc(N)c23)cc1,z-score,[1],0.0479 (inactive)
same,z-score,[2],0.621 (inactive)
same,z-score,[3],1.98 (active)
same,z-score,[4],5.9 (active)
same,cell count,[1],6410
same,cell count,[2],5940
same,cell count,[3],6220
same,cell count,[4],4640
COc1cc(Cc2cnc(N)nc2N)c2c(c1OC)OC(C1CC1)C=C2 (stereo not given),z-score,[5],-0.274 (inactive)
same,z-score,[6],-0.19 (inactive)
same,z-score,[7],-0.518 (inactive)
same,z-score,[4],-0.337 (inactive)
same,cell count,[5],5160
same,cell count,[6],5070
same,cell count,[7],5260
same,cell count,[4],4960
CC(Sc1nc2ccccc2[nH]1)C(=O)N/N=C/c1cc(Br)ccc1O (stereo not given),z-score,,-0.336 (inactive)
same,cell count,,5170
CC(Sc1nc2ccccc2[nH]1)C(=O)NN=Cc1cc(Br)ccc1O (stereo not given),z-score,[1],-1.02 (inactive)
same,z-score,[2],-0.707 (inactive)
same,z-score,[3],-0.734 (inactive)
same,z-score,[4],3.92 (active)
same,cell count,[1],7560
same,cell count,[2],6830
same,cell count,[3],7060
same,cell count,[4],3080
CC/C=C\C/C=C\C/C=C\C/C=C\C/C=C\C/C=C\CCC(=O)NCCO,z-score,,-0.366 (inactive)
same,cell count,,5340
COc1ccc(CCOC2CCCCC2N2CCC(O)C2)cc1OC (stereo not given),z-score,[5],0.0501 (inactive)
same,z-score,[6],0.255 (inactive)
same,z-score,[7],-0.0276 (inactive)
same,z-score,[4],-0.648 (inactive)
same,cell count,[5],5440
same,cell count,[6],4950
same,cell count,[7],5110
same,cell count,[4],5070
CN1CCN(c2ccc(Nc3cc(-c4cccc(-n5ccc6cc(C7CC7)cc(F)c6c5=O)c4CO)cn(C)c3=O)nc2)CC1,z-score,[1],-0.128 (inactive)
same,z-score,[2],0.295 (inactive)
same,z-score,[3],0.189 (inactive)
same,z-score,[4],2.34 (active)
same,cell count,[1],6870
same,cell count,[2],6260
same,cell count,[3],6670
same,cell count,[4],4620
Cc1ccc(-c2ccc3c(c2)C=C(C(=O)Nc2ccc(C[N+](C)(C)C4CCOCC4)cc2)CCC3)cc1,z-score,[5],0.0335 (inactive)
same,z-score,[6],-0.0352 (inactive)
same,z-score,[7],0.025 (inactive)
same,z-score,[4],0.462 (inactive)
same,cell count,[5],6000
same,cell count,[6],5610
same,cell count,[7],5740
same,cell count,[4],4810
CCCCc1ccc(O)cc1O,z-score,[5],-0.0561 (inactive)
same,z-score,[6],-0.187 (inactive)
same,z-score,[7],-0.116 (inactive)
same,z-score,[4],-0.378 (inactive)
same,cell count,[5],5090
same,cell count,[6],5680
same,cell count,[7],5060
same,cell count,[4],5370
CCC1C(=O)N(C)c2cnc(Nc3ccc(C(=O)NC4CCC(N5CCN(CC6CC6)CC5)CC4)cc3OC)nc2N1C(C)C (stereo not given),outcome,library stock 80 µM,inactive; censored for cell count
same,outcome,library stock 400 µM,inactive; censored for cell count
same,outcome,library stock 2 mM,inactive; censored for cell count
same,outcome,library stock 10 mM,inactive; censored for cell count
CC(C)c1ccc(-c2cc(=O)c3ccccc3o2)cc1,z-score,[5],0.0844 (inactive)
same,z-score,[6],1e-05 (inactive)
same,z-score,[7],-0.0931 (inactive)
same,z-score,[4],-0.264 (inactive)
same,cell count,[5],5390
same,cell count,[6],5660
same,cell count,[7],5670
same,cell count,[4],5910
CCc1nc(N)nc(N)c1-c1ccc(Cl)cc1,z-score,[1],-0.369 (inactive)
same,z-score,[2],-0.308 (inactive)
same,z-score,[3],-0.256 (inactive)
same,z-score,[4],2.87 (active)
same,cell count,[1],6220
same,cell count,[2],5950
same,cell count,[3],4990
same,cell count,[4],2210
Cc1nc(C(=O)N2CCCC2Cc2nnc(-c3ccccc3)o2)c(-c2ccccc2F)s1 (stereo not given),z-score,[5],-0.436 (inactive)
same,z-score,[6],-0.462 (inactive)
same,z-score,[7],-0.287 (inactive)
same,z-score,[4],-0.37 (inactive)
same,cell count,[5],6270
same,cell count,[6],5950
same,cell count,[7],5640
same,cell count,[4],5740
CCCCC[C@H](O)/C=C/[C@H]1C(=O)C[C@H](O)[C@@H]1C/C=C\CCCC(=O)OCC(O)CO (stereo not given in full),z-score,,0.539 (inactive)
same,cell count,,4970
CCCCC[C@H](O)/C=C/[C@@H]1[C@@H](C/C=C/CCCC(=O)O)[C@@H](O)C[C@H]1O,z-score,,-0.886 (inactive) and -1.17 (inactive)
same,cell count,,5940 and 5560
CC(=O)Nc1ccc(C(=O)Nc2sc(Nc3ccccc3)nc2C(N)=O)cc1,z-score,[5],0.365 (inactive)
same,z-score,[6],0.37 (inactive)
same,z-score,[7],2.89 (active)
same,z-score,[4],5.1 (active)
same,cell count,[5],5180
same,cell count,[6],5070
same,cell count,[7],3500
same,cell count,[4],2950
CC(=O)Nc1ccc(NC(=S)NC(=O)c2ccc(C(C)(C)C)cc2)cc1,z-score,,1.3 (inactive)
same,cell count,,5410
COc1ccc(C(=O)Nc2sc(Nc3ccccc3)nc2C(N)=O)cc1,z-score,[5],0.24 (inactive)
same,z-score,[6],0.382 (inactive)
same,z-score,[7],-0.143 (inactive)
same,z-score,[4],1.05 (inactive)
same,cell count,[5],4690
same,cell count,[6],4800
same,cell count,[7],4780
same,cell count,[4],4300
CCCCC[C@H](O)CC[C@@H]1[C@@H](CCCCCCC(=O)O)[C@@H](O)C[C@H]1O,z-score,,-0.187 (inactive)
same,cell count,,5660
COc1cc(Nc2ncc(F)c(Nc3ccc4c(n3)NC(=O)C(C)(C)O4)n2)cc(OC)c1OC,z-score,[5],-0.348 (inactive)
same,z-score,[6],-0.268 (inactive)
same,z-score,[7],0.433 (inactive)
same,z-score,[4],2.15 (active)
same,cell count,[5],4400
same,cell count,[6],3910
same,cell count,[7],3800
same,cell count,[4],1990
CCCCCCCCCCCCCCNC(=O)C1CCCCC1,z-score,,-0.131 (inactive)
same,cell count,,5060
COc1cc(C(C)C)c2c(c1)S(=O)(=O)N(COc1cc(=O)n3cccc(OCCN4CCCCC4)c3n1)C2=O,z-score,[1],-0.456 (inactive)
same,z-score,[2],-0.0963 (inactive)
same,z-score,[3],-0.654 (inactive)
same,z-score,[4],-0.644 (inactive)
same,cell count,[1],7070
same,cell count,[2],6790
same,cell count,[3],6790
same,cell count,[4],5780
CN(C)C(=O)c1cc2cnc(Nc3ccc(N4CCNCC4)cn3)nc2n1C1CCCC1,z-score,[5],0.288 (inactive)
same,z-score,[6],0.657 (inactive)
same,z-score,[7],1.74 (inactive)
same,z-score,[4],2.33 (active)
same,cell count,[5],5680
same,cell count,[6],5400
same,cell count,[7],4600
same,cell count,[4],3840
CC(=O)c1c(C)c2cnc(Nc3ccc(N4CCNCC4)cn3)nc2n(C2CCCC2)c1=O,z-score,[1],-0.186 (inactive)
same,z-score,[5],-0.0747 (inactive)
same,z-score,[2],0.0516 (inactive)
same,z-score,[6],0.049 (inactive)
same,z-score,[3],1.11 (inactive)
same,z-score,[7],0.264 (inactive)
same,z-score,[4],-0.00116 (inactive) and 1.25 (inactive)
same,cell count,[1],4850
same,cell count,[5],4290
same,cell count,[2],4600
same,cell count,[6],4340
same,cell count,[3],3490
same,cell count,[7],4140
same,cell count,[4],4170 and 3080
CCCCC/C=C\C/C=C\C/C=C\C/C=C\CCCCN1C(=O)C=CC1=O,z-score,,0.0996 (inactive)
same,cell count,,4710
Nc1nc2c([nH]c(=O)n2[C@H]2C[C@H](O)[C@@H](CO)O2)c(=O)[nH]1,z-score,,-0.23 (inactive)
same,cell count,,5380
O=C(Nc1ccc(N2CCOCC2)cc1)c1n[nH]c2ccccc12,z-score,[5],0.294 (inactive)
same,z-score,[6],0.396 (inactive)
same,z-score,[7],-0.44 (inactive)
same,z-score,[4],0.0641 (inactive)
same,cell count,[5],5020
same,cell count,[6],4770
same,cell count,[7],4900
same,cell count,[4],4350
CCCCC[C@H](O)/C=C/[C@H]1C(=O)C[C@H](O)[C@@H]1CCCCCCCO,z-score,,0.644 (inactive)
same,cell count,,4950
